Pf growth 48h: Primary qHTS for delayed death inhibitors of the malarial parasite plastid, 48 hour incubation; P. falciparum luciferase growth in erythrocytes, 48 h; Potency, µM (titrated, usually from 28.7 µM), without a hit: top-dose activity change, negative = inhibition, most hits filed as inhibitors; 5.9% of 310,000 active; AID 504832, 2011; also: potency is read from the fitted curve at half-maximal effect
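Luciferase-expressing parasites in RBCs, 2% Hct / 0.1% parasitemia final; RPMI 1640 + 0.5% Albumax; 37 C, 5% CO2, one generation; luminescence read-out, lower signal = inhibition.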
Pf growth 96h: Primary qHTS for delayed death inhibitors of the malarial parasite plastid, 96 hour incubation | P. falciparum luciferase reporter growth, 96 h | Potency, µM (highest dose often 28.7 µM), for inactives: at the top dose activity change, negative = inhibition, hits mostly inhibitors | 6.9% of 320,000 active | AID 504834, 2011; also: potency is read from the fitted curve at half-maximal effect
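Infected RBCs, 2% Hct / 0.05% parasitemia final; luciferase-reporter P. falciparum; cpd 96 h, 37 C, 5% CO2; luciferase detection reagent; luminescence.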
HCV inhibitor: qHTS Assay for Inhibitors of Hepatitis C Virus (HCV) | Potency, µM (doses to about 41.8 µM), for inactives: at the top dose activity change, negative = inhibition, usual class: inhibitors | 3.4% of 340,000 active | Huh7.5.1 HCVcc-Cre infection, luciferase reporter, 44 h; also: potency is read from the fitted curve at half-maximal effect
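1,000 cells/well; 4 h culture; + compound; + HCVcc-Cre (~0.5 moi); 44 h; luciferase substrate, RT 15 min; read 15 sec.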
LASV entry inh: qHTS for Inhibitors of binding or entry into cells for Lassa Virus; Lassa virus pseudotype entry inhibition, cell reporter; Potency, µM (series often up to 37.9 µM), for the others: at the top dose activity change, negative = inhibition, hits mostly inhibitors; 1.2% of 300,000 active; AID 540256, 2011; calls by dose curve; tested in HEK293 cells; also: potency is read from the fitted curve at half-maximal effect; nearly all actives have a fitted effect of over 50% in size
HCMV inh: qHTS Assay for inhibitors of the human cytomegalovirus (HCMV); 4.5% of 410,000 active; HFF cells, HCMV-luciferase reporter, 72 h; hits give low values; activity change, negative = inhibition, % at 57.5 µM; in the data active = activity change below about -60%; inconclusive = no clear call, values can overlap the other calls; inactive = above about -39%
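After 16 h attachment at 37C, HFF cells received test compound and HCMV-luciferase (1 PFU/cell); reporter luminescence read 72 h later, data normalized against buffer-only and known inhibitor Salinomycin.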
Marburg entry inh: qHTS for inhibitors of binding or entry into cells for Marburg Virus. Marburg virus pseudotyped entry inhibition, cell reporter. 1.8% of 300,000 active. Potency, µM (doses to about 37.8 µM), for the others: top-dose activity change, negative = inhibition, hits mostly inhibitors; calls by dose curve; tested in HEK293 cells; also: potency is read from the fitted curve at half-maximal effect
Numbers without * were called inactive; [ ] = another dose, or the depositor's remark. This is a sample that favours compounds with a hit; in the whole collection about 14% have one here. Unless noted, calls follow the shape of the dose curve; as a rule, active = well fitted inhibition curve with a large enough effect; inconclusive = small, poorly fitted or top-dose-only effect, or another doubt; inactive = no such curve, though single readings can be large or run the other way. % is scaled to controls: 0 for no effect and ±100 for the full control effect.

Results for Cc1cn2c(=O)cc(COc3cccc(NC(=O)c4ccc(C(C)(C)C)cc4)c3)nc2s1 ?
LASV entry inh: 6.6%[46.1 µM]; HCMV inh: -19.7; Marburg entry inh: inconclusive

Results for CC(C)N(CCC(=O)c1ccc2ccccc2c1)Cc1ccccc1 ?
Pf growth 48h: -26.3%; Pf growth 96h: 24.0%; HCV inhibitor: -26.6%; LASV entry inh: 5.17µM*; HCMV inh: -77.2*; Marburg entry inh: 12.6µM*

Results for CCC(C)(C)c1ccc(OCCCC[n+]2cccc(C)c2)c(C(C)(C)CC)c1 ?
Pf growth 48h: 2.33µM*; Pf growth 96h: inconclusive; HCV inhibitor: inconclusive; LASV entry inh: inconclusive; HCMV inh: -101.4*; Marburg entry inh: inconclusive

Results for COc1ccc(Nc2c3c(nc4ccc(C)cc24)CCC3)cc1 ?
Pf growth 48h: 8.28µM*; Pf growth 96h: -2.3%; HCV inhibitor: inconclusive; HCMV inh: -81.3*

Results for Cc1ccc(-c2nn(-c3cc(Cl)ccc3[N+](=O)[O-])c(=O)c3ccccc23)cc1C ?
Pf growth 48h: 5.22µM*; Pf growth 96h: inconclusive; HCV inhibitor: -16.3%; LASV entry inh: inconclusive; HCMV inh: inconclusive; Marburg entry inh: inconclusive

How did CCC1CCCCN1S(=O)(=O)c1ccc(S(=O)(=O)N(Cc2cccs2)C2CC2)cc1 (stereo not drawn) do in these assays?
Pf growth 48h: 8.28µM*; Pf growth 96h: 28.9%; HCV inhibitor: inconclusive; LASV entry inh: inconclusive; HCMV inh: -11.6; Marburg entry inh: inconclusive

How did Cc1ccc(NC(=O)c2cccc(S(=O)(=O)N3CCc4ccccc4C3)c2)nc1 do in these assays?
Pf growth 48h: 7.38µM*; Pf growth 96h: 9.28µM*; HCV inhibitor: inconclusive; LASV entry inh: -27.8%; HCMV inh: -9.3; Marburg entry inh: -18.3%

What do the screens show for `CC(=O)c1ccc(C(=O)Nc2ccc(N3CCOCC3)cc2)cc1`?
Pf growth 48h: -10.3%; Pf growth 96h: 53.3%; HCV inhibitor: -8.8%; LASV entry inh: -0.2%; HCMV inh: 16.4; Marburg entry inh: 16.0%

Results for N#CC/C(N)=N/Nc1nc2ccccc2nc1Cc1ccccc1 ?
Pf growth 48h: 4.65µM*; Pf growth 96h: inconclusive; HCV inhibitor: -1.7%; LASV entry inh: -9.2%; HCMV inh: 42.9; Marburg entry inh: -23.6%[46.1 µM]

What do the screens show for `CCOC(=O)C1(CC2CC2)CCN(Cc2cn(C)c3ccccc23)CC1`?
Pf growth 48h: inconclusive; Pf growth 96h: -2.9%; HCV inhibitor: 10µM*; LASV entry inh: inconclusive; HCMV inh: inconclusive; Marburg entry inh: inconclusive

Results for CCn1cc(C(=O)NCc2cccnc2)c2cc(OC)c(OC)cc2c1=O ?
Pf growth 48h: 22.6%; Pf growth 96h: 2.08µM*; HCV inhibitor: 10.3%; LASV entry inh: 1.3%; HCMV inh: -1.5; Marburg entry inh: 7.9%

What do the screens show for `N#CCCn1nc(-c2ccc(Br)cc2)cc1Nc1ccccc1NC(=O)C(F)(F)F`?
Pf growth 48h: inconclusive; Pf growth 96h: inconclusive; HCV inhibitor: -15.8%; LASV entry inh: -4.8%; HCMV inh: 8.1; Marburg entry inh: inconclusive

What do the screens show for `CC[C@]12c3[nH]c4ccc(OC)cc4c3CCN1C(=O)C(CC(=O)NCCCOC)C[C@@H]2C(=O)N1CCN(C(=O)C2CC2)CC1` (stereo partly drawn)?
HCV inhibitor: -11.0%; HCMV inh: 1.4

What do the screens show for `COc1ccc(CCNC(=S)Nc2cc(C)ccc2C)cc1`?
Pf growth 96h: inconclusive; HCV inhibitor: inconclusive; LASV entry inh: 4.1%; HCMV inh: inconclusive; Marburg entry inh: -24.0%

How did COc1ccc(CCNc2nc(-c3cccnc3)nc3ccccc23)cc1OC do in these assays?
Pf growth 48h: 14.7µM*; Pf growth 96h: inconclusive; HCV inhibitor: 10µM*; LASV entry inh: inconclusive; HCMV inh: 4.2; Marburg entry inh: 8.91µM*
